{
  "source": "PubChem BioAssay (EPA / NIEHS)",
  "note": "“And” between values parts separate entries of the source, which are not always exact repeats. Equal entries are not always repeated. The source made the active and inactive calls. How the source made its calls: active means hit-call score of the fitted dose curve at least 0.9, where 1 is the maximum; inactive means score below 0.9.",
  "data": [
    {"read-out": "urokinase plasminogen activator (uPA), PLAU (gene 5328)", "assay": "BSK_KF3CT_uPA: BioMAP Diversity Plus: KF3CT Assay for urokinase plasminogen activator (uPA) Biomarker Activity (AID 2283075)", "conditions": "primary human keratinocytes with fibroblasts; actives raise or lower the signal", "protocol": "BSK_KF3CT is a cell-based, multiplexed-readout assay that uses keratinocytes and foreskin fibroblasts, a human skin primary cell co-culture, with measurements taken at 24 hours after chemical dosing in a 96-well plate.BSK_KF3CTA is an assay component measured in the BSK_KF3CT assay. It measures uPA antibody related to regulation of gene expression using ELISA technology.Data from the assay component BSK_KF3CTA was analyzed into 1 assay endpoint. This assay endpoint, BSK_KF3CTA, was analyzed with bidirectional fitting relative to DMSO as the negative control and baseline of activity. Using a type of binding reporter, gain or loss-of-signal activity can be used to understand changes in the signaling as they relate to the gene PLAU. Furthermore, this assay endpoint can be referred to as a primary readout, because this assay has produced multiple assay endpoints where this one serves a signaling function. To generalize the intended target to other relatable targets, this assay endpoint is annotated to the protease intended target family, where the subfamily is serine protease.\nThe levels of cell surface (or secreted, indicated by the prefix \"s\") biomarker endpoints were measured by ELISA. Overt cytotoxicity to cells in confluent adherent cultures (all systems other than the BT system) was assessed by measuring total protein levels using sulforhodamine B (SRB) staining in parallel cultures at the time of biomarker measurements, indicated as SRB endpoints. For proliferation assays for adherent cell types, individual cell types are cultured at sub-confluence and relative cell numbers quantified by SRB staining at time points optimized for each system (48 h: 3C and CASM3C systems; 72 h: BT and HDF3CGF systems; 96 h: SAg system). SRB was performed by staining cells with 0.1% SRB after fixation with 10% TCA and reading wells at 560 nm.Viability and proliferation of PBMC (T cells) was quantified by Alamar Blue reduction for the SAg and BT systems. For PBMC viability (referred to as PBMC Cytotoxicity within the assay endpoint names), cells were plated (75,000/well in a 96-well plate) and then chemical samples added for 1 h before addition of activators, SEB and TSST-1 (20 ng/mL final concentration each). Cells were incubated for 90 h. Then, Alamar Blue (20 uL/well) (Invitrogen, Cat DAL1100) was added for 6 h, and the plates were read with a fluorescence microplate reader at 546/580 nm (excitation/emission). For PBMC proliferation, cells were plated and activated as above but incubated for only 16 h prior to addition of Alamar Blue. Plates were read after 6 h.", "values": [
      {"smiles": "S=C(NC1CCCCC1)NC1CCCCC1", "outcome": "inactive"},
      {"smiles": "C=C[Si](OC(C)=O)(OC(C)=O)OC(C)=O", "outcome": "inactive"},
      {"smiles": "O=C(Nc1ccccc1SSc1ccccc1NC(=O)c1ccccc1)c1ccccc1", "outcome": "inactive"},
      {"smiles": "N#[N+]c1ccc2c(S(=O)(=O)[O-])cccc2c1O", "outcome": "inactive"},
      {"smiles": "C=CCOCC(O)CCl", "note": "(stereo unspecified)", "outcome": "inactive"},
      {"smiles": "C/C=C\\C/C=C/CCCCCCCCOC(C)=O", "outcome": "inactive"},
      {"smiles": "C=CC(=O)OCC(Br)CBr", "note": "(stereo unspecified)", "AC50": "34.1 µM (active)"},
      {"smiles": "CCOC(=O)c1ccccc1C(=C1C=C(Br)C(=O)C(Br)=C1)c1cc(Br)c(O)c(Br)c1", "AC50": "3.6 µM (active) and 3.63 µM (active)"},
      {"smiles": "COCc1c(C(C)C)nc(C(C)C)c(/C=C/[C@@H](O)C[C@@H](O)CC(=O)O)c1-c1ccc(F)cc1", "outcome": "inactive"},
      {"smiles": "C=CCOc1c(Br)cc(Br)cc1Br", "AC50": "28.6 µM (active)"},
      {"smiles": "c1ccc2c(c1)ccc1ncccc12", "outcome": "inactive"},
      {"smiles": "O=C1CCCN1CCO", "outcome": "inactive"},
      {"smiles": "CCO[Si](C)(OCC)OCC", "outcome": "inactive"},
      {"smiles": "CC(C)(c1cc(Br)c(OCCO)c(Br)c1)c1cc(Br)c(OCCO)c(Br)c1", "AC50": "16.2 µM (active)"},
      {"smiles": "c1ccc2c(c1)ccc1cc3c(ccc4ccccc43)cc12", "outcome": "inactive"},
      {"smiles": "CCCCCCCCc1ccc(Nc2ccc(CCCCCCCC)cc2)cc1", "outcome": "inactive"},
      {"smiles": "COc1ccc2nc(N)sc2c1", "outcome": "inactive"},
      {"smiles": "CN1C(=O)N(C)C(O)C1O", "note": "(stereo unspecified)", "outcome": "inactive"},
      {"smiles": "CCCCC(CC)COC(=O)c1ccccc1O", "note": "(stereo unspecified)", "outcome": "inactive"},
      {"smiles": "O=C(c1ccc(O)cc1)c1ccc(O)cc1O", "outcome": "inactive"},
      {"smiles": "CO[Si](OC)(OC)c1ccccc1", "outcome": "inactive"},
      {"smiles": "CCOc1nc(F)cc2nc(S(=O)(=O)Nc3c(Cl)cccc3C(=O)OC)nn12", "outcome": "inactive"},
      {"smiles": "C#CC1(O)CC[C@H]2[C@@H]3CCC4=CCCC[C@@H]4[C@H]3CC[C@@]21C", "note": "(stereo partly specified)", "AC50": "35.1 µM (active)"},
      {"smiles": "Nc1ccc(N)c(Cl)c1", "outcome": "inactive"},
      {"smiles": "CCO[Si](CCCN=C=O)(OCC)OCC", "outcome": "inactive"},
      {"smiles": "O=Nc1ccc(O)cc1", "outcome": "inactive"},
      {"smiles": "CC(C)C(=O)C(C)C", "outcome": "inactive"},
      {"smiles": "CCCCC(CC)COCC1CO1", "note": "(stereo unspecified)", "outcome": "inactive"},
      {"smiles": "O=c1c2ccccc2oc2ccccc12", "outcome": "inactive"},
      {"smiles": "CCCCC/C=C\\C/C=C\\CCCCCCCC(=O)OC", "AC50": "30.8 µM (active)"},
      {"smiles": "c1ccc(-c2ccccn2)nc1", "outcome": "inactive"},
      {"smiles": "C=CC=CC=CCCCCC", "outcome": "inactive"},
      {"smiles": "CC1OC1C1CCC2(C)OC2C1", "note": "(stereo unspecified)", "outcome": "inactive"},
      {"smiles": "O=C(Cl)c1cc(C(=O)Cl)cc(C(=O)Cl)c1", "AC50": "30.9 µM (active)"},
      {"smiles": "CCCCNc1ccc(NCCCC)c2c1C(=O)c1ccccc1C2=O", "outcome": "inactive"},
      {"smiles": "CCCCCCCCCCCCCCCC[N+](C)(C)CC", "AC50": "7.22 µM (active)"}
    ]}
  ]
}
